From the OligoGym collection

These sequences were tested against RASGRP2 (assay: pooled miR-30 sensor sort-seq; sequence = guide strand). Conditions: shRNA.
Further: reference of the scale not given here.

Sequence	sensor-assay potency score (higher = more potent)
TACTGATCCAGAGACACCGTGA	0.0565
TTTGCTGAGGATCATGAGCTGC	-0.888
TTGTTGGTAGATGTGGAGCAGC	-1.12
TTCAAGTCAAACTCCGCTGGGA	0.724

The sequences below were run against RASIP1 in the same assay as above. Conditions: shRNA.

Sequence	sensor-assay potency score (higher = more potent)
TTTTCTGAGCGCTCCTTGCCTC	-0.853
TCAACTGATCGAAGTCCCCGGG	0.0667
TGAATAGAGAGTCTTGGTGAGG	-1.22
TTCCAAGTCATTGCAGAGCTGT	-0.369
AAGAAGACTTGACAGAGGCTGC	0.0487
TTAGGCTGCTCCATGAAGCCTT	-0.552
TAGGTCTCAATCCTGGAGGCAT	-0.489
TTGAATAGAGAGTCTTGGTGAG	0.37
TTGACCTCGTTCCATCAGCGAG	-1.71
TGGAGCAGCAGGAAGTAGGGGC	0.0878
TTGGAGAAGAAGAACAAGTAGC	-0.187
TTGGTCAGCCTCCTTCTCCATT	-1.48

What follows are sequences tested against RASL10B in the same assay as above. Conditions: shRNA.

Sequence	sensor-assay potency score (higher = more potent)
TAGGTTGTTGTGTCTCTGGGGG	0.276
TTGACGTACTCAAAGCTGTCAA	0.000852
TACAAAACTGACAGTGATCAGC	-0.715
ATGTAGGCGTGGACACTCCGGA	-0.908
TAGCCGCACTTCCAGGTCTTGC	-1.97
TCCACGTAGCCGCACTTCCAGG	-2
TTCTAAATCGGTACAAAACTGA	-0.599
TTAATCAGGATAGTCTGAGATC	-1.01
TCGTAGACCAGGATGTAGGCGT	0.139
TAGACCAGGATGTAGGCGTGGA	-0.176
AACTCGTTGTACAAGAACTGGC	0.0656
TCGTTGTACAAGAACTGGCGCA	-0.634

These sequences were tested against RASSF2 in the same assay as above. Conditions: shRNA.

Sequence	sensor-assay potency score (higher = more potent)
TTCGTTGTCATCCTGCATCTGC	0.418
TATGGTTGTAGAAATGGCCGTT	1.03
TCTGCTGACTTCTACATCCAGC	-0.516
TTCTCCATTAGGAACACTTTGG	-1.02
TAACTAAAATCAAAAGTCCTTG	-0.812
TTTGTGTCTAAATGTTTCCATG	-1.27
TTTAAGTACCGGCATCTCGAAC	-0.976
TACATGTGAAAGTATCAGGTAG	-0.041
TTCTGTTTCTCACCACTCGTAT	-0.432
TATCTTGTCCACATGGGACTAG	0.13
TTCCCGATCTTCTTCCTCCTGG	0.559
TATTTATCTTGTCCACATGGGA	-0.838
